Screening results from PubChem BioAssay.
U2OS ROS induce – inducers of reactive oxygen species in cancer cells; ROS induction (% of piperlongumine), % at 10 µM; actives 2% (n = 46,000); U2OS ROS induction, H2DCF-DA fluorescence; AID 624156; in the data active = ROS induction above about 79%, passing the limit was not always enough
YB-1 expression – YB-1 expression inhibition | U2OS, qRT-PCR YB-1 vs CDIP delta delta Cp, 16 h; hits give high values; zero = DMSO, each unit about twofold | delta delta Cp (YB-1 minus CDIP) (no concentration beside the values) | actives 0.37% (n = 30,000) | AID 434959;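 active = delta delta Cp rounded down to an integer at or above 3, about 3 SD of DMSO wells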;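 note: higher means less YB-1 transcript or more CDIP transcript relative to DMSO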
MITF inh – MITF inhibition. actives 0.28% (n = 37,000). TRPM1 promoter luciferase, luminescence, 24 h. inhibition, % (no concentration beside the values). AID 2240; in the data active = inhibition above about 85%;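 note: human melanocyte line stably carrying TRPM1 promoter luciferase reporter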
NOMO-1 viab – STK33 inhibitor candidate reducing NOMO-1 cell viability. NOMO-1 AML viability, CellTiter-Glo luminescence, 72 h. inhibition, % (no concentration beside the values). actives 7.5% (n = 37,000). AID 2330; in the data active = inhibition above about 80%
PD-1 reversal – activators reversing PD-1 mediated T-cell inhibition; 29,000 tested, under 10 active; primary human CD4 T cells, PD-L1 beads, CellTiter-Glo 96 h; activation, % (no concentration beside the values); call rule not given here
Each line names hits and unclear results; the compound was inactive in the other large screens. Shown is part of a subset that was picked to be rich in hits.

C[C@H](CO)N1C[C@H](C)[C@H](CN(C)S(=O)(=O)c2cccs2)Oc2c(NC(=O)Nc3ccc(C(F)(F)F)cc3)cccc2C1=O	NOMO-1 viab 92.0
CC(=O)OCC1OC(n2ccc(=O)[nH]c2=O)C(OC(C)=O)C1OC(C)=O (configuration not stated)	none
CCCC(O)/C(=C/C1=C(C(=O)CC(CC(=O)O)OC(N)=O)C(=O)c2cccc(O)c2C1=O)CC(C(=O)O)[N+](C)(C)C (configuration not stated)	NOMO-1 viab 108.3
C[C@@H]1CN([C@H](C)CO)C(=O)c2cccc(NC(=O)Nc3cccc4ccccc34)c2O[C@@H]1CN(C)Cc1ccc(-c2ccccc2)cc1	NOMO-1 viab 107
C[C@@H]1CN([C@H](C)CO)C(=O)Cc2cc(NS(=O)(=O)c3ccc(F)cc3)ccc2O[C@@H]1CN(C)Cc1ccc(-c2ccccc2)cc1	U2OS ROS induce 107.3, NOMO-1 viab inconclusive
C=CCn1c(CSc2nc(N)cc(N)n2)n[nH]c1=S	none (no result: YB-1 expression)
C[C@@H]1CN([C@@H](C)CO)C(=O)c2cccc(NC(=O)Nc3ccc4c(c3)OCO4)c2O[C@H]1CN(C)Cc1ccc2c(c1)OCO2	NOMO-1 viab 93
C[C@H](CO)N1C[C@H](C)[C@H](CN(C)C(=O)Nc2ccc3c(c2)OCO3)Oc2ccc(NC(=O)CCN3CCOCC3)cc2C1=O	none
C[C@@H]1CN([C@H](C)CO)C(=O)Cc2cc(NC(=O)C3CCCCC3)ccc2O[C@H]1CN(C)Cc1ccc(Oc2ccccc2)cc1	NOMO-1 viab 81 (no result: PD-1 reversal)
C[C@H]1CN([C@@H](C)CO)C(=O)c2cc(NC(=O)C3CC3)ccc2O[C@H]1CN(C)CC1CC1	YB-1 expression 13
Cc1noc(C)c1NC(=O)N(C)C[C@H]1Oc2ccc(NC(=O)Nc3ccc(F)cc3)cc2C(=O)N([C@H](C)CO)C[C@@H]1C	U2OS ROS induce 81.6
COc1ccc(S(=O)(=O)Nc2ccc3c(c2)C(=O)N([C@H](C)CO)C[C@H](C)[C@H](CN(C)Cc2ccc(C(=O)Nc4ccccc4N)cc2)OCCCC[C@@H](C)O3)cc1	NOMO-1 viab 126
O=C(CSc1nc2c(c(C(F)(F)F)n1)CCCCC2)NCCC1=CCCCC1	none (no result: YB-1 expression, MITF inh, NOMO-1 viab, PD-1 reversal)
Cc1sc2ncn(CC(=O)Nc3ccc(Oc4ccccc4)cc3)c(=O)c2c1C	none (no result: YB-1 expression)
CCCCN(C)c1ncnc2c1sc1nc3c(cc12)COC(C)(C)C3	none (no result: YB-1 expression, MITF inh, NOMO-1 viab, PD-1 reversal)
C=C1C(=O)O[C@H]2[C@H]1[C@@H](OC(=O)/C(C)=C\C)C[C@]1(C)O[C@@H]1[C@H]1O[C@H]1C(=C)[C@H]2O	NOMO-1 viab 120.9
Cc1nc2ccc(NC(=O)N3CC4(C)CC3CC(C)(C)C4)cc2nc1C (configuration not stated)	none (no result: YB-1 expression, MITF inh, NOMO-1 viab, PD-1 reversal)
C[C@H]1CN([C@@H](C)CO)C(=O)c2cccc(NC(=O)Nc3ccc4c(c3)OCO4)c2O[C@H]1CN(C)Cc1ccc2c(c1)OCO2	none
O=C(N/N=C/C(Br)=C/c1ccccc1)c1ccccn1	none (no result: MITF inh, NOMO-1 viab, PD-1 reversal)
COC(=O)c1c(C)oc2ccc(N(C(=O)c3ccncc3)S(=O)(=O)c3ccc(OC)cc3)cc12	NOMO-1 viab 111 (no result: YB-1 expression)
CC[n+]1c(C=C2C=C(C)CC(C)(C)C2)oc2ccccc21	U2OS ROS induce inconclusive, NOMO-1 viab 115
Cc1ccc(S(=O)(=O)N(C)C[C@H]2OCCCC[C@@H](C)Oc3ccc(NS(=O)(=O)c4cccs4)cc3C(=O)N([C@H](C)CO)C[C@@H]2C)cc1	none
Cc1noc(C)c1NC(=O)Nc1ccc2c(c1)CC(=O)N([C@@H](C)CO)C[C@H](C)[C@@H](CN(C)Cc1ccc(Oc3ccccc3)cc1)O2	none
C[C@H]1CN([C@@H](C)CO)C(=O)Cc2cc(NC(=O)CCCCCC(=O)Nc3ccccc3N)ccc2O[C@H]1CN(C)Cc1ccc(Cl)c(Cl)c1	NOMO-1 viab 126.9
CCOC(=O)c1ccccc1NC(=O)C(C)Oc1ccc2c(C)cc(=O)oc2c1 (configuration not stated)	NOMO-1 viab 103.8 (no result: U2OS ROS induce, YB-1 expression, PD-1 reversal)
C[C@@H]1CN([C@H](C)CO)C(=O)Cc2cc(NS(=O)(=O)c3ccc(F)cc3)ccc2O[C@H]1CN(C)Cc1ccc(Oc2ccccc2)cc1	NOMO-1 viab 126.5
COC(=O)c1cccc(NC(=O)CN(c2ccc(F)c(Cl)c2)S(C)(=O)=O)c1C	NOMO-1 viab 106 (no result: YB-1 expression)
OC(CNCc1ccccc1)Cn1c2ccccc2c2ccccc21 (configuration not stated)	NOMO-1 viab 111 (no result: U2OS ROS induce, YB-1 expression, PD-1 reversal)
Cc1ccc(NC(=O)CNS(=O)(=O)c2ccccc2)cc1Cl	none (no result: YB-1 expression)
C[C@H]1CN([C@@H](C)CO)C(=O)Cc2cc(NC(=O)Nc3ccccc3)ccc2O[C@H]1CN(C)Cc1ccc(Oc2ccccc2)cc1	none
C[C@@H]1CN([C@@H](C)CO)C(=O)Cc2cc(NS(=O)(=O)c3ccccc3)ccc2O[C@@H]1CN(C)Cc1ccc2c(c1)OCO2	none
C=CCn1c2ccccc2c2nnc(SCC(=O)c3ccc(Cl)cc3)nc21	none (no result: YB-1 expression)
Cc1cc(C)c2c3c1C1C=CCC1CN3C(C(=O)O)C1CC=CC21 (configuration not stated)	NOMO-1 viab 115
CC(C)[C@H](NC(=O)[C@H](C)N(C)C)C(=O)N1CC[C@@H]2Oc3ccc(cc3)/C=C\NC(=O)[C@H](Cc3ccccc3)NC(=O)C21 (some centres not stated)	none
Cc1ccc(NC(=O)CSc2nc3ccccc3c(=O)n2-c2cccc(C(F)(F)F)c2)c(C)c1	none (no result: YB-1 expression)
